Luc counter – counter-screen: inhibitors of Kinase-Glo firefly luciferase; AID 1379; Q27757; Kinase-Glo luciferase, ATP luminescence, 8 min; Potency, µM (top dose mostly 38.3 µM), for inactives: top-dose activity change, negative = inhibition, usual class: inhibitors; actives 0.28% (n = 200,000); also: % is scaled to controls: 0 for no effect and ±100 for the full control effect; nearly all actives have a fitted effect of over 60% in size
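Compounds were added to a substrate mix at pH 7.2 (50 mM imidazole, 10 uM ATP, within the enzyme's linear range), followed by Kinase-Glo detection reagent; luminescence was measured after 8 minutes at ambient temperature.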
NPC1 promoter act – activators of NPC1 promoter; Huh7 NPC1 promoter luciferase reporter, 24 h; Potency, µM (doses to about 9.22 µM), for inactives: at the top dose activation, usual class: activators; actives 2.4% (n = 320,000); AID 485313; also: % of control where 0% means no effect; nearly all actives have a fitted effect of over 60% in size
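Quantitative HTS used a cell-based reporter: Huh7 cells stably bearing the NPC1 promoter upstream of luciferase were treated with compounds for 24 h, and promoter activation was read as luminescence.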
Rab9 prom act – Rab9 promoter activation. AID 485297. Huh7 Rab9 promoter-luciferase reporter, luminescence, 24 h. actives 2.8% (n = 320,000). Potency, µM (doses to about 9.22 µM), for the others: top-dose activation, negative = inhibition, hits mostly activators; also: % of control where 0% means no effect; nearly all actives have a fitted effect of over 60% in size
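Luciferase signal after 10 min detection reagent at ambient indicates Rab9 promoter upregulation; stably transfected Huh7 cells were treated 24 h with compound in DMSO at 37 °C, 5% CO2.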
FLuc modulator – inhibits or activates purified firefly luciferase, miR-21 counter-screen; P08659; purified FLuc, Km substrates, luminescence inhibition; Potency, µM (titrated, usually from 57.5 µM), inactives show at the top dose activity change, negative = inhibition, actives largely listed as inhibitors; actives 6.9% (n = 360,000); AID 588342;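 also: plate controls were vehicle for no effect and reference inhibitor for full effect; nearly all actives have a fitted effect of over 55% in size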
Target sequence (P08659 whole entry, looked up): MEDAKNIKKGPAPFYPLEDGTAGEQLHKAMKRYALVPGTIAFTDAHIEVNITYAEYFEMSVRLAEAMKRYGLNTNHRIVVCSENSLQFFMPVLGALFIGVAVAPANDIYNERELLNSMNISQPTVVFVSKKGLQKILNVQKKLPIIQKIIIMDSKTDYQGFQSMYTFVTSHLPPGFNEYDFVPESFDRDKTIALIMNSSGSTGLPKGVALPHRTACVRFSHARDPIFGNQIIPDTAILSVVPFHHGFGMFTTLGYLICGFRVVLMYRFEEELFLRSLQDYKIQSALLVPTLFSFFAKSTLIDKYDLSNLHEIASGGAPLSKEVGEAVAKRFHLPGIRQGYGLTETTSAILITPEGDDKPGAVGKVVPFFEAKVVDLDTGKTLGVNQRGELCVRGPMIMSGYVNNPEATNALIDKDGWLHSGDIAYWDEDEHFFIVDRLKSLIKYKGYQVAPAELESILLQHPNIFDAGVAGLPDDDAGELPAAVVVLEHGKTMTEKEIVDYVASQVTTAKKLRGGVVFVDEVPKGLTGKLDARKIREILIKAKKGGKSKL
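Purified P. pyralis luciferase (10nM final) with 10uM D-luciferin and 10uM ATP (Km levels) in 50mM Tris acetate pH 7.5, 10mM Mg acetate, 0.01% Tween-20, 0.05% BSA; qHTS 6-point titration, ~60 µM downward; luminescence read.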
SMN2 splice enh – SMN2 splice variant enhancement | HEK293 SMN2-luciferase splicing reporter, luminescence, 30-36 h | Potency, µM (highest dose often 46.1 µM), without a hit: at the top dose activity change, positive = activation, most hits filed as activators | actives 2.8% (n = 210,000) | AID 1458; also: % of control where 0% means no effect; nearly all actives have a fitted effect of over 55% in size
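HEK293 cells carry an SMN2 […]–luciferase reporter in which exon 7 inclusion puts luciferase in frame. Cells were plated 10-12 h before compound addition, then incubated 30-36 h at 37C. ONE-Glo luminescence was read; sodium butyrate at 4.5 mM final served as control.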
ELG1 genotoxic – genotoxicity induction in ELG1-luciferase HEK293T cells. HEK293T ELG1-luciferase reporter, luminescence, 16 h. Potency, µM (doses to about 46 µM), for the others: at the highest dose activity change, positive = activation, usual class: activators. actives 1.3% (n = 330,000); also: % of control where 0% means no effect; nearly all actives have a fitted effect of over 60% in size
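Screening used a luciferase reporter fused to human ELG1 in HEK293T cells. Luminescence was read on a CCD plate imager after 16 hr exposure and 30 min ONE-Glo incubation.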
* hit, by the source's call; u = inconclusive; x = not tested or not shown; [ ] = remark or other dose. Most compounds without a hit are left out; they make up all but 7.3% or so of the library. Calls follow the shape of the dose curve; as a rule, active = well fitted curve in the direction sought with a large enough effect; inconclusive = small, poorly fitted or top-dose-only effect, or another doubt; inactive = no such curve, though single readings can be large; an effect the other way counts as inactive or inconclusive. Potency is read from the fitted curve at half-maximal effect.

SMILES	Luc counter	NPC1 promoter act	Rab9 prom act	FLuc modulator	SMN2 splice enh	ELG1 genotoxic
O=C(Nc1ccc(C(=O)O)cc1)Nc1cccc([N+](=O)[O-])c1	1.0%	-1.7%	1.1%	-17.4%	17.3%	-0.2%
Fc1cccc(/C=N/Nc2nncc3ccccc23)c1	x	0.316µM*	u	0.601µM*	x	0.731µM*
CCc1cccc(NC(=S)N2CCC(c3ccccc3)C2)c1 (stereo not given)	0.8%	u	u	23.9µM*	68.4%	13.6%
CCOc1ccc2nc(N3CCCC(C(=O)NCCc4ccc(SC)cc4)C3)sc2c1 (stereo not given)	x	x	x	-19.7%	20µM*	x
COc1cccc(NC(=O)C(=O)NCc2ccncc2)c1	-16.0%	2.3%	u	19µM*	12.6µM*	u
O/N=C/c1ccccc1OCc1ccc(Cl)cc1	-0.4%	u	u	16.9µM*	-5.6%	14.9%
CCC(C)C(NS(=O)(=O)c1ccc(C)cc1)C(=O)NCCCN1CCOCC1 (stereo not given)	x	-0.7%	-2.9%	1.4%	x	-0.8%
Cc1ccc(S(=O)(=O)NCc2ccccc2)cc1C(=O)NC1CCC(C)CC1 (stereo not given)	x	u	1.26µM*	u	x	u
COC(=O)Nc1ccc(Oc2ccccc2)cc1	2.1%	1.8%	0.1%	u	u	u
CN1C(=O)/C(=C2\SC(N3CCCCCC3)=NC2=O)c2ccccc21	-9.3%	u	3.55µM*	2.69µM*	8.7%	u
Cc1c(C(=O)Nc2nc3ccccc3[nH]2)oc2c(Cl)cccc12	7.1%	13.3%	23.5%	-16.3%	u	u
CC(C)(C)NC[C@@H](O)c1ccc(O)c(CO)n1	-5.6%[7.66 µM]	x	x	x	9.9%[9.22 µM]	x
O=C(Nc1ccc(CN2CCOCC2)cc1)c1ccc(-c2cccc(Cl)c2)o1	-6.8%	-4.1%	x	16.9µM*	-78.8%	-15.5%
c1ccc2sc(-c3ccc4c(c3)OCO4)nc2c1	12.6µM*	0.562µM*	0.316µM*	0.536µM*	7.08µM*	0.581µM*
O=C1C(Cl)=C(NS(=O)(=O)c2ccc([N+](=O)[O-])cc2)C(=O)c2ccccc21	x	-0.2%	-2.8%	26.9µM*	x	-16.9%
C=CCn1c(N2CCCC2)nc2c1c(=O)n(C)c(=O)n2C	x	-0.5%	-0.6%	-12.0%	x	-1.8%
COc1cc(C(=O)Nc2ccc(C(C)=O)cc2)c(Br)c(OC)c1OC	6.3%	24.5%	u	16.9µM*	u	7.6%
O=C(c1cc2ccccc2oc1=O)N1CCCCCCC1	x	0.4%	0.3%	3.9%	x	3.6%
Cc1cccc(C(=O)OCC(=O)N2CCCCCC2)c1	x	u	u	19µM*	x	u
COCc1nnc(NC(=O)c2cc3ccccc3o2)s1	x	u	u	19µM*	x	u
Clc1cccc(-n2ncc3c(NC4CCCCCC4)ncnc32)c1	x	x	x	6.01µM*	x	x
N#C/C(=C\c1ccccc1Cl)C(=O)Nc1ccccn1	x	1.7%	0.9%	19µM*	x	-1.3%
O=C(COC(=O)c1cccnc1Cl)Nc1cccc(S(=O)(=O)N2CCOCC2)c1	x	x	x	x	x	0.6%
COc1cc(NC(=O)c2cnc(N)o2)cc(C(=O)Nc2cccc(C(F)(F)F)c2)c1	x	-2.8%	-5.8%	21.3µM*	x	-13.1%
O=C(/N=C1\NC(=O)C(F)(C(F)(F)F)S1)NC1CCCCC1 (stereo not given)	-1.2%	-3.7%	1.5%	13.5µM*	u	-3.1%
SMILES	Luc counter	NPC1 promoter act	Rab9 prom act	FLuc modulator	SMN2 splice enh	ELG1 genotoxic
Cc1ccnc(NC(=O)c2ccccc2NC(=O)c2ccccc2)c1	x	-2.3%	0.5%	u	x	-5.3%
Brc1ccc(-c2nnc(-c3cccc(Br)c3)o2)cc1	-3.5%	3.16µM*	-33.7%	9.53µM*	22.5%	18.5%
COC(=O)C1(C)CCc2cc(OC)ccc2C1=O (stereo not given)	-2.1%	7.9%	1.4%	-4.1%	8.5%	12.3%
COc1ccc(/C=C2\COc3ccccc3C2=O)cc1OC	2.9%	0.3%	0.4%	13.5µM*	-10.8%	-14.4%
CCc1cccc(NC(=O)CCc2c(C)nc3c(-c4ccccc4)c(C)nn3c2C)c1	x	x	x	u	5.3%	x
O=C(CN1C(=O)S/C(=C\c2cccc(Cl)c2)C1=O)NC1C=CS(=O)(=O)C1 (stereo not given)	x	-15.2%	8.6%	-1.8%	x	9.0%
Cc1nc2cc(NC(=O)N3c4ccccc4CC3C)ccc2o1 (stereo not given)	-3.1%	0.794µM*	0.891µM*	6.01µM*	11.2µM*	3.26µM*
